# Measurements taken from PMC5540273 (PLoS ONE, 2017).
# Tested on: PKN2
# Conditions: concentration: 1 μM, replicates: in singlicate; n = 1
# 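Also: KINOMEscan kinase panel screen.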
row,Compound,%Inh [%]
1,CC(C)(C)c1ccc(-n2cnc3c(N)ncnc32)cc1 [SKF-97263],11
2,Nc1nccc2scc(-c3ccc4c(c3)CCN4C(=O)Cc3cc(F)ccc3F)c12 [GSK2587663],0
3,NC(=O)c1sc(-n2cnc3ccccc32)cc1OCc1ccccc1F [GSK1024306],0
4,O=C(NCCCN1CCCC1=O)c1cnc(NCc2cc(Cl)ccc2Cl)nc1NC1CCNCC1,11
5,CN1CCC(n2cnc(-c3ccc(F)cc3)c2-c2ccnc(NC3CCNCC3)n2)CC1 [SB-229482],25
6,O=C(Nc1n[nH]c2nc(-c3ccco3)c(Br)cc12)c1ccc(CN2CCCC2)cc1.O=C(O)[C@H](O)[C@@H](O)C(=O)O [SB-742352],21
7,FC(F)(F)c1ccc(-c2nn3ncccc3c2-c2ccnc(Nc3cccc(C(F)(F)F)c3)n2)cc1 [GW828205],0
8,COc1ccc(NC(=O)Nc2ccc(C)c(-c3ccc(C(=O)Nc4ccncc4)cc3)c2)cc1 [GSK1398475],0
9,Cl.Fc1ccccc1COc1ccc(Nc2ncnc3ccc(-c4nnc(C(F)(F)F)o4)cc23)cc1Cl [GW424170],0
10,CCC(CC)(CC)n1cnc2c(N)ncnc21 [SKF-97620],0
11,Cn1ccc2ncnc(Oc3ccc(NC(=O)Nc4cccnc4)c(Cl)c3)c21,0
12,Cl.c1ccc(Cn2ncc3cc(Nc4ncnc5ccccc45)ccc32)cc1 [GW273749],0
13,Cc1ccc(O)cc1Nc1cc(C(F)(F)F)nc2ccc(-c3ccncc3)cc12 [GW630823],0
14,Cn1ccc2ncnc(Nc3ccc(Oc4cccc(Cl)c4)c(Cl)c3)c21,0
15,Clc1ccc(-c2cc(-c3c[nH]nc3-c3ccccn3)ccn2)cc1 [GW681251],0
16,COC(=O)c1cccc(NC(=O)NCCNc2ccnc(Nc3ccc(F)cc3)n2)c1 [GSK1379883],0
17,C[C@@H]1CCN(C(=O)CO)C[C@@H]1N(C)c1ncnc2[nH]ccc12,21
18,COc1ccc(NC(=O)c2ccc(-c3cc(-c4nnc(C)o4)ccc3C)cc2)cc1 [GW595885],0
19,CC(C)N1CCC(n2cnc(-c3ccc(F)cc3)c2-c2ccnc(N)n2)CC1 [SB-223132],0
20,Oc1ccc2ncnc(Nc3ccc(OCc4ccccc4)cc3)c2c1 [GI262866],0
21,CC(=O)Nc1n[nH]c2ncc(-c3ccccc3)cc12 [SB-548492],29
22,CCc1nc(-c2cccc(C)c2)c(-c2ccnc(NC(=O)c3ccccc3)c2)s1,0
23,OCCOCCn1ccc2ncnc(Nc3ccc(Oc4cccc(Cl)c4)c(Cl)c3)c21,0

# Tested on: PLK1
# Conditions: concentration: 1 μM, replicates: in singlicate; n = 1
row,Compound,%Inh [%]
1,Clc1cc(Nc2ncnc3cc[nH]c23)ccc1OCc1ccccn1,2
2,COc1cc2ncnc(Nc3ccc(OCc4ccccc4Br)c(Cl)c3)c2cc1OC.Cl [GI261590],3
3,CCCc1ccc(S(=O)(=O)NC2CCN(c3ccnc(Nc4ccc(OC)cc4)n3)C2)cc1 (stereo not shown) [GSK1379737],1
4,C[C@H]1CC[C@@H](C(=O)Nc2ccccc2)CN1c1cc(-c2ccc3c(N)n[nH]c3c2)nc(N)n1 [GSK2283293],0
5,Fc1ccc(Nc2nccc(-c3c(-c4ccc(Cl)cc4)nn4ncccc34)n2)cc1F [GW829058],32
6,COc1ccc(-c2oc3ncnc(N)c3c2-c2ccc(OC)cc2)cc1 [SB-589132],3
7,Nc1nc(-c2ccc3c(N)n[nH]c3c2)cc(N2CCC[C@@H](C(=O)Nc3ccccc3)C2)n1.O=C(O)C(F)(F)F.O=C(O)C(F)(F)F [GSK2288359],3
8,CS(=O)(=O)CCNCc1ccc(-c2ccc3ncnc(Nc4ccc(OCc5ccccc5)c(Cl)c4)c3c2)o1.Cl [GW574783],6
9,CNc1nccc(-c2c(-c3ccc(F)cc3)ncn2C2CCN(C)CC2)n1 [SB-222903],0
10,Cl.O=S(=O)(c1cccc(F)c1)c1ccc(Nc2ncnc3cc(Br)sc23)cc1Cl [GSK306886],0
11,Cl.c1ccc(Cn2ccc3cc(Nc4ncnc5ccccc45)ccc32)cc1 [GW275568],4
12,FC(F)(F)c1ccc(-c2cc(-c3c[nH]nc3-c3ccccn3)ccn2)cc1 [GW599550],0
13,CC(C)(C)c1ccc(-n2cnc3c(N)ncnc32)cc1 [SKF-97263],7
14,Nc1nccc2scc(-c3ccc4c(c3)CCN4C(=O)Cc3cc(F)ccc3F)c12 [GSK2587663],0
15,NC(=O)c1sc(-n2cnc3ccccc32)cc1OCc1ccccc1F [GSK1024306],99.8
16,O=C(NCCCN1CCCC1=O)c1cnc(NCc2cc(Cl)ccc2Cl)nc1NC1CCNCC1,0
17,CN1CCC(n2cnc(-c3ccc(F)cc3)c2-c2ccnc(NC3CCNCC3)n2)CC1 [SB-229482],11
18,O=C(Nc1n[nH]c2nc(-c3ccco3)c(Br)cc12)c1ccc(CN2CCCC2)cc1.O=C(O)[C@H](O)[C@@H](O)C(=O)O [SB-742352],0

row,Compound,%Inh [%]
1,FC(F)(F)c1ccc(-c2nn3ncccc3c2-c2ccnc(Nc3cccc(C(F)(F)F)c3)n2)cc1 [GW828205],0
2,COc1ccc(NC(=O)Nc2ccc(C)c(-c3ccc(C(=O)Nc4ccncc4)cc3)c2)cc1 [GSK1398475],0
3,Cl.Fc1ccccc1COc1ccc(Nc2ncnc3ccc(-c4nnc(C(F)(F)F)o4)cc23)cc1Cl [GW424170],0
4,CCC(CC)(CC)n1cnc2c(N)ncnc21 [SKF-97620],45
5,Cn1ccc2ncnc(Oc3ccc(NC(=O)Nc4cccnc4)c(Cl)c3)c21,0
6,Cl.c1ccc(Cn2ncc3cc(Nc4ncnc5ccccc45)ccc32)cc1 [GW273749],2
7,Cc1ccc(O)cc1Nc1cc(C(F)(F)F)nc2ccc(-c3ccncc3)cc12 [GW630823],0
8,Cn1ccc2ncnc(Nc3ccc(Oc4cccc(Cl)c4)c(Cl)c3)c21,0
9,Clc1ccc(-c2cc(-c3c[nH]nc3-c3ccccn3)ccn2)cc1 [GW681251],0
10,COC(=O)c1cccc(NC(=O)NCCNc2ccnc(Nc3ccc(F)cc3)n2)c1 [GSK1379883],4
11,C[C@@H]1CCN(C(=O)CO)C[C@@H]1N(C)c1ncnc2[nH]ccc12,0
12,COc1ccc(NC(=O)c2ccc(-c3cc(-c4nnc(C)o4)ccc3C)cc2)cc1 [GW595885],0
13,CC(C)N1CCC(n2cnc(-c3ccc(F)cc3)c2-c2ccnc(N)n2)CC1 [SB-223132],0
14,Oc1ccc2ncnc(Nc3ccc(OCc4ccccc4)cc3)c2c1 [GI262866],0
15,CC(=O)Nc1n[nH]c2ncc(-c3ccccc3)cc12 [SB-548492],1
16,CCc1nc(-c2cccc(C)c2)c(-c2ccnc(NC(=O)c3ccccc3)c2)s1,0
17,OCCOCCn1ccc2ncnc(Nc3ccc(Oc4cccc(Cl)c4)c(Cl)c3)c21,0
